Reference: PubChem BioAssay AID488922 (Johns Hopkins Ion Channel Center, 2010)
Screen size: about 310,000 compounds; about 3,800 (1.2%) were called active.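 Rule for the calls: active = ratio B-score over 3 SD below the library mean, with starting fluorescence within 5 SD of its mean; inactive = the rest, inconclusive results apart.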 Many of the other results were omitted from the sample, so actives are more common in it than they were.

What follows are molecules tested against Potassium channel subfamily K member 9 (Homo sapiens) (UniProt Q9NPC2) (assay: KCNK9 potassium channel inhibitors, primary screen, HEK293 cells, thallium flux (AID 488922;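 for B-score: negative B-score means less thallium flux so channel inhibition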)). Details: HEK293 KCNK9, FluxOR thallium flux fluorescence, at 10 µM; stronger effect = lower value.
Chain of Potassium channel subfamily K member 9 (Homo sapiens) (Q9NPC2 whole entry, looked up): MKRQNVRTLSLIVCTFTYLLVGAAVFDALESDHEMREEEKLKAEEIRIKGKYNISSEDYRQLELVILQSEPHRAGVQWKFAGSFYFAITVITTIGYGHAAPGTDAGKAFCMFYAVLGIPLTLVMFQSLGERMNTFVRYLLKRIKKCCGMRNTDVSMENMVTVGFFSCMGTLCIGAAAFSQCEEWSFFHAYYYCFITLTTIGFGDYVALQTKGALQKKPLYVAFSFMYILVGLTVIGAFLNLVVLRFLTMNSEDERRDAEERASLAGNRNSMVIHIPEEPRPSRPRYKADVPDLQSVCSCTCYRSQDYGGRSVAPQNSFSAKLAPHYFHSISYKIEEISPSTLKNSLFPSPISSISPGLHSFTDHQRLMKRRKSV

SMILES	B-score
Cc1ccc(-n2nc(-c3ccco3)cc2C(=O)NCc2cccnc2)cc1	inactive
CCCn1c(SCC(=O)Nc2ccc(C)c(S(=O)(=O)N3CCOCC3)c2)n[nH]c1=O	inactive
O=C(Nc1ccccc1N1CCCC1)c1ccc2ccccc2c1	inactive
COc1cc(C(=O)NCC(=O)N2CC=C(c3ccccc3)CC2)cc(OC)c1OC	inactive
COc1cc(Cl)c(C)cc1NC(=O)CSc1nnc(-c2ccco2)n1CC(C)C	-10 (active)
CCOC(=O)C1=C(c2ccccc2)O/C(=C(/C(=O)OC)C(F)(F)F)S1	inactive
Cc1noc(C)c1C(=O)OCC(=O)N1CCN(S(=O)(=O)c2ccc3ccccc3c2)CC1	inactive
COc1cccc(N2CC(NC(=O)c3ccc4ccccc4c3)CC2=O)c1 (centres undefined)	inactive
COc1cc(CCC(=O)N2CCN(c3ccccc3Cl)CC2)cc(OC)c1OC	inactive
O=C(NCc1ccco1)c1ccc(NS(=O)(=O)c2cccc([N+](=O)[O-])c2)cc1	-8.56 (active)
O=C(CNC(=O)c1cccnc1)N/N=C/c1cc(Br)c(O)c(Br)c1	inactive
COc1ccc(N(CCC#N)S(=O)(=O)c2ccc(Cl)cc2)cc1	inactive
O=C1CC2(CC(c3ccc(Cl)cc3)=NO2)C(=O)N1c1ccccc1 (centres undefined)	inactive
COC(=O)CCCC1=CC2=C(c3ccccc3)C(=O)C(C)(OC(=O)C3CCCC3)C(=O)C2=CN1c1ccc(OC)cc1 (centres undefined)	inactive
CCCCCC(=O)N1CCN(S(=O)(=O)c2ccc3c(c2)OCCCO3)CC1	inactive
COCCNC(=O)Cn1cc(C(=O)c2cccs2)c2ccccc21	inactive
CN(C)c1ccc(NC(=O)c2ccncc2)c2ccccc12	inactive
Cc1ccc(-n2c(SCC(=O)Nc3ncc(Cl)cc3Cl)nc3ccccc32)cc1	inactive
CC1(C)CC(=O)c2c(n(S(=O)(=O)c3ccccc3)c3ccc(NS(=O)(=O)c4ccccc4)cc23)C1	inactive
O=C(Cc1cccs1)N(CC1CCCO1)C1(C(=O)NC2CCCCC2)CCCCC1 (centres undefined)	inactive
CC12CCC(C(=O)N(c3cccc(Cl)c3)C1=O)C2(C)C (centres undefined)	inactive
COc1ccc(Nc2ncnc3sc(C)cc23)cc1	inactive
CCOc1ccc(C2c3[nH]c4ccccc4c3CCN2Cc2cccn2-c2ncccn2)cc1 (centres undefined)	-9.89 (active)
COc1cccc(NC(=S)NCCCN2CCOCC2)c1	inactive
Cc1ccc(C(=O)NC2CCN(C(=O)Nc3ccc(F)cc3)CC2)cc1	inactive
Cc1ccccc1-n1cc(CNC(=O)CC2C(=O)NCCN2C/C=C/c2ccccc2)cn1 (centres undefined)	inactive

SMILES	B-score
CCOC(=O)C(NS(=O)(=O)c1ccc(C)cc1)(C(F)(F)F)P(=O)(OCC(C)C)OCC(C)C (centres undefined)	inactive
CC1Cc2ccccc2N1S(=O)(=O)c1ccc(Cl)nc1 (centres undefined)	inactive
COc1ccc(-c2[nH]ncc2/C=N/NC(=O)c2cc(Br)ccc2O)c(OC)c1	inactive
CCCCC(=O)NNC(=S)NC(=O)C(c1ccccc1)c1ccccc1	inactive
CC1(C)CC(=O)C=C(N2CCCC2)C1	inactive
COc1ccc(C(=O)/C=C/c2cccnc2)c(OC)c1	inactive
Cc1cc(C)cc(NC(=O)C2CCCN(S(=O)(=O)c3ccc4[nH]c(=O)ccc4c3)C2)c1 (centres undefined)	inactive
O=C(Cn1nnc(N2CCCCC2)n1)c1ccc(Cl)c(Cl)c1	inactive
Cc1ccc(C)c(NC(=O)CSc2nnc(Cc3cccn3C)n2-c2ccc(F)cc2)c1	inactive
c1n[nH]c(NCc2ccc3c(c2)OCO3)n1	inactive
CC(=O)Nc1ccc(/C=N/Nc2ccc(C(=O)c3c(C)cc4ccccn34)cc2[N+](=O)[O-])cc1	inactive
COc1ccc(Nc2ncnc3sc(-c4ccccc4)cc23)c(OC)c1	-9.69 (active)
Cc1ccc(-c2csc(N3CCN(c4cc5c(cc4Cl)nc(-c4ccncc4)n5CCOCCO)CC3)n2)cc1	inactive
O=C(NNc1c2ccccc2nc2ccccc12)c1cc2ccccc2cc1O	-7.49 (active)
O=C(NCc1cc(F)cc(C(F)(F)F)c1)C1CCC(=O)N(C2CCCC2)C1 (centres undefined)	inactive
COc1ccc(C2Nc3ccccc3C(=O)N2c2ccc(Cl)cc2)cc1Cn1cc([N+](=O)[O-])cn1 (centres undefined)	-7.96 (active)
OC(COCCC12CC3CC(CC(C3)C1)C2)CN1CCCCC1 (centres undefined)	inactive
CCOCN(C(=O)Cn1c(C(C)O)nc2ccccc21)c1c(C)cccc1CC (centres undefined)	inactive
NC(=O)c1c(NC(=O)c2ccccc2)sc2c1CCCC2	inactive
CCCSc1nc(NCc2ccco2)c2c3c(sc2n1)COC(C)(CC)C3 (centres undefined)	-9.18 (active)
O=C(COC(=O)c1cc2c(s1)CCCC2)NCc1ccccc1Cl	inactive
CSCC[C@H](NC(=O)CCCn1nnc2ccccc2c1=O)C(=O)O	inactive
Cc1c(C(=O)Nc2ccccn2)oc2ccc(Br)cc12	-9.33 (active)
CCOC(=O)C1CCc2nc3ccccc3c(=O)n21 (centres undefined)	inactive
COc1ccccc1C(=O)NCCn1cc(SCC(=O)NCc2ccco2)c2ccccc21	inactive
Cc1ccc(C2=Nc3c(ccc4ccccc34)C(c3ccncc3)=NN2)cc1	-10.7 (active)

SMILES	B-score
CCCCC(=O)Nc1c2c(nn1-c1ccc([N+](=O)[O-])cc1)CS(=O)(=O)C2	inactive
COc1ccc(C(=O)N(Cc2ccc(N(C)C)cc2)C2CCS(=O)(=O)C2)cc1 (centres undefined)	inactive
COc1ccc(OC)c(C(O)c2nc3ccccc3n2C)c1 (centres undefined)	-7.74 (active)
O=C(Nc1c2c(nc3ccccc13)CCCC2)c1ccccc1Br	inactive
CN1C2CCC1/C(=C\c1ccccc1Cl)C(=O)/C2=C\c1ccccc1Cl	-8.6 (active)
Cc1sc2nc(CSCC(=O)NC3CCCCC3)[nH]c(=O)c2c1C	inactive
O=C(c1ccccc1)C(Cn1cncn1)C(Sc1ccccc1)c1ccccc1 (centres undefined)	inactive
COc1cccc(CNCCc2c[nH]c3ccccc23)c1OCc1ccccc1F	-8.25 (active)
Cc1nn(-c2ccccc2)c(Cl)c1/C=N/NC(=O)c1nn(C)cc1[N+](=O)[O-]	inactive
COc1ccccc1N1N=C(c2cccs2)CC1c1ccccc1 (centres undefined)	inactive
CCC(=O)Nc1nnc(S(=O)(=O)N2CCCc3ccccc32)s1	inactive
CCCC(c1nnnn1C(C)(C)C)N1CCN(Cc2ccccc2)CC1 (centres undefined)	inactive
CC(C)c1nnc(NC(=O)C2CC(=O)N(CCc3ccc(F)cc3)C2)s1 (centres undefined)	inactive
Cc1cc(Oc2ccc(Cl)cc2)nc(SCC(=O)c2ccccc2)n1	-11.2 (active)
Cc1scc(C(=O)NNC(=S)NCc2ccccc2)c1C	inactive
Cc1cc(=O)oc2c1ccc1ccccc12	inactive
COc1ccc(-c2nnn(CC(=O)N(CCO)C(C(=O)NC3CCCC3)c3ccc(F)cc3)n2)cc1 (centres undefined)	inactive
CCOC(=O)Cc1csc(SCC(=O)NC(C)C23CC4CC(CC(C4)C2)C3)n1 (centres undefined)	inactive
O=C(c1ccc(Br)o1)N1CCN(CCOc2ccccc2)CC1	inactive
Clc1cccc(-c2nc3nc4ccccc4nc3n2Cc2ccco2)c1	-10.9 (active)
Cc1ccc(CN(Cc2cccnc2)C(=S)Nc2cccc(Cl)c2C)cc1	-6.65 (active)
Cc1ccc2c(c1)N(CC(=O)N(Cc1ccccn1)Cc1ccco1)C(=O)C(C(C)C)O2 (centres undefined)	inactive
O=C1CCCC(O)=C1N=Nc1ccc2ncsc2c1	inactive
O=C(Nc1ccc(Br)cc1)c1cccc(NC(=O)C2C3CC4OC(=O)C2C4C3)c1 (centres undefined)	inactive
CN(C(=O)CCN1C(=O)/C(=C/c2ccccc2F)SC1=S)C1CCS(=O)(=O)C1 (centres undefined)	inactive
COCc1cc(C(C)=O)ccc1OC	inactive

SMILES	B-score
CC1=NN(C(=O)c2ccc(Br)cc2)C(O)(c2ccccc2)C1 (centres undefined)	inactive
COc1cccc(COc2ccc(N(C)S(=O)(=O)c3ccccc3)cc2)c1	-14.1 (active)
CCCCN(CCCC)CC(O)Cn1c2ccccc2c(=O)c2ccccc21 (centres undefined)	inactive
CC(C)CC(CO)N1CCN(C(=O)c2ccc(Cl)cc2Cl)CCC1=O (centres undefined)	inactive
C=CCn1c(SCc2ccc(C(=O)NCCO)cc2)nc2ccccc2c1=O	inactive
CN(C)S(=O)(=O)N1CCC(Oc2cccc(C(=O)NCCCC3CCCC3)c2)CC1	-14.3 (active)
Cc1noc(C)c1/C=N/Nc1ccc2ccccc2n1	inactive
Cc1c(C(=O)N2CCCc3ccccc32)oc2ccccc12	inactive
Cn1ccs/c1=N\S(=O)(=O)c1ccc(C(C)(C)C)cc1	inactive
COc1cccc(OC)c1C(=O)Nc1nnc(C(C)C)s1	inactive
COc1ccccc1NC(=O)CSc1nc2sc3c(c2c(=O)n1-c1ccccc1)CCN(C)C3	inactive
Cc1ccc(S(=O)(=O)N(C)CC(=O)NCCc2c[nH]c3ccccc23)cc1	inactive
Cc1cccc(N(C)C(=O)CN2C(=O)COc3ccc(S(=O)(=O)N4CCCCCC4)cc32)c1	-8.26 (active)
CCOC(=O)CSC1=C(C#N)C(c2ccco2)C(C(=O)OCc2ccccc2)=C(C)N1 (centres undefined)	-7.3 (active)
COc1ccc2cc(CCl)c(Cl)nc2c1	inactive
O=C(COC(=O)c1ccc[nH]c1=O)Nc1ccc2c(c1)OC(F)(F)O2	inactive
CCOC(=O)c1c(NC(=O)CNC2CCCc3ccccc32)sc(C(N)=O)c1C (centres undefined)	inactive
CCOC(=O)[C@H]1[C@H]2COc3cc(OC)ccc3[C@@H]2N2C(=O)N(c3ccc(Br)cc3)C(=O)[C@@]12C	inactive
COc1ccccc1C(=O)OCC(=O)NCCNC(=O)COC(=O)c1ccccc1OC	inactive
CCOC(=O)c1cc(C(=O)Nc2ccc(S(=O)(=O)Nc3ccc(OC)cc3)cc2)nn1C	inactive
COc1ccc(C(C)=O)cc1COc1ccc(Cl)c(C)c1	-10.5 (active)
CC(C)[C@@H](NC(=O)OC(C)(C)C)C(=O)NCC1CCC(C(=O)N[C@@H](Cc2ccccc2)C(=O)O)CC1 (some centres undefined)	inactive
Cc1ccccc1NC(=O)CNc1ccccc1N1CCCCC1	inactive
O=C(Nc1ccc(Cl)cc1)C1c2cccc[n+]2CC(=O)N1Cc1ccc2c(c1)OCO2 (centres undefined)	inactive
COc1ccccc1OCC(=O)O/N=C(\N)c1ccccn1	inactive
CCc1nnc(NC(=O)CSc2nc(SC)ns2)s1	inactive
